Compounds with a hit are over-represented: about 6.7% of the library has one in this group of screens.
C diff HTS – C. difficile growth inhibitors, primary screen, HTS. Clostridium difficile clinical isolate growth, OD600, 24 h; stronger effect = lower value. AID 1259249, 2017. 86,000 compounds, 0.25% hits. growth activity, negative = inhibition, % at 16 µg/mL (by protocol);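 active means mean growth activity at or below -80% and every replicate also at or below -80%; inconclusive means mean at or below -80% but some replicate above -80%; inactive means mean growth activity above -80%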
Pf Dd2 inh – P. falciparum Dd2 growth inhibitors, primary screen, SYBR Green fluorescence, single dose replicates | 72 h; stronger effect = lower value | activity change, % at 10 µM | 94,000 compounds, 2.3% hits | AID 1159554, 2015; in the data active means activity change below about -80%; inconclusive means no clear call, values can overlap the other calls
T cruzi growth-1 – T. cruzi intracellular proliferation inhibitors, primary screen, cell-based, beta-gal Tulahuen parasites, NIH3T3 host, luminescence; inhibition, % at 8.34 µM; 77,000 compounds, 5.9% hits; T. cruzi beta-gal in NIH3T3, GalScreen luminescence, 90 h;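 active means mean inhibition above about 93%, with at least 55% of replicates each passing it, limit read from the data, passing the limit was not always enough; inconclusive means only one of those two conditions holds; inactive means neither condition holds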
T cruzi growth-2 – T. cruzi intracellular proliferation inhibitors, confirmation, cell-based, NIH3T3 host, beta-gal parasite, luminescence, cherry-pick | inhibition, % at 8.35 µM | 5,600 compounds, 72% hits | AID 651739, 2012 | T. cruzi beta-gal in NIH3T3, GalScreen luminescence, 90 h | shares compounds with T cruzi growth-1;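 active means mean replicate inhibition above about 95% and at least 55% of replicates individually reaching it, limit read from the data; inconclusive means only one of the two criteria is met; inactive means neither criterion is met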
T cruzi growth-3 – inhibitors of intracellular T. cruzi replication, confirmation, NIH3T3 host cells, beta-gal parasites, cherry-pick, set 2. shares compounds with T cruzi growth-1. T. cruzi beta-gal in NIH3T3, GalScreen luminescence, 90 h. inhibition, % at 2.09 µM. 5,600 compounds, 21% hits. AID 651740, 2012;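 active means mean inhibition above about 95%, with at least 55% of replicates also reaching it, limit read from the data; inconclusive means meets just one of the two conditions; inactive means meets neither condition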
3T3 cytotox – cytotoxicity in mouse NIH/3T3 fibroblasts, confirmation, cytotoxicity control for T. cruzi proliferation inhibitor project, cell-based, cherry-pick, single point; cytotoxicity (signal decrease), % at 8.35 µM; shares compounds with T cruzi growth-1; AID 651742, 2012; NIH/3T3 viability, CellTiter-Glo ATP luminescence, 90 h; 5,600 compounds, 14% hits;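 active means mean signal decrease across replicates above about 35% based on untreated-well scatter, with enough replicates individually passing, limit read from the data; inconclusive means no rule stated though some were filed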
NIH3T3 tox 2 – NIH/3T3 fibroblast cytotoxicity, confirmation, cytotoxicity control, cell-based, cherry-pick, single point, set 2; AID 651744, 2012; inhibition, % at 24.9 µM; shares compounds with T cruzi growth-1; NIH/3T3 viability, CellTiter-Glo ATP luminescence, 90 h; 5,600 compounds, 56% hits;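 active means mean loss of cell viability signal at or above a set limit, and enough replicates individually reaching it; inconclusive means meets only the mean limit or only the replicate share; inactive means meets neither condition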
Large screens that a line does not name were inactive (follow-up assays come after a bar, where shown).

CC(C)C#Cc1ccc2c(c1)O[C@H](CN(C)CC1CCOCC1)[C@@H](C)CN([C@@H](C)CO)S2(=O)=O	T cruzi growth-1 102 | T cruzi growth-2 98 | T cruzi growth-3 inactive | 3T3 cytotox inactive | NIH3T3 tox 2 105
C[C@@H]1CN([C@H](C)CO)C(=O)c2cc(-c3ccccc3F)cnc2O[C@@H]1CN(C)C(=O)CN(C)C	none
CCCC#Cc1ccc2c(c1)O[C@@H](CN(C)Cc1cncnc1)[C@H](C)CN([C@H](C)CO)S2(=O)=O	none
COc1ccccc1-c1ccc2c(c1)O[C@@H](CN(C)S(=O)(=O)c1ccc(F)cc1)[C@@H](C)CN([C@H](C)CO)S2(=O)=O	T cruzi growth-1 106 | T cruzi growth-2 99 | T cruzi growth-3 inactive | 3T3 cytotox inconclusive | NIH3T3 tox 2 64
CN(C)C(=O)c1cccc(-c2ccc3c(c2)[C@@H]2[C@@H](CCN2C(=O)c2ccccc2F)[C@@H](CO)N3)c1	T cruzi growth-1 106 | T cruzi growth-2 100 | T cruzi growth-3 inactive | 3T3 cytotox inactive | NIH3T3 tox 2 inactive
OC[C@H]1[C@@H](c2ccc(C#CC3(O)CCCC3)cc2)[C@H]2CN(Cc3ccncc3)CCCCN21	none
CN(C)C(=O)c1cccc(-c2ccc3c(c2)[C@H]2[C@H](CCN2C(=O)c2ccccc2)[C@@H](CO)N3C)c1	T cruzi growth-1 102 | T cruzi growth-2 100 | T cruzi growth-3 inactive | 3T3 cytotox inactive | NIH3T3 tox 2 inactive
C[C@H](CO)N1C[C@H](C)[C@H](CN(C)Cc2ccc(C(=O)O)cc2)OCCCC[C@H](C)Oc2ccc(NC(=O)Nc3ccccc3)cc2C1=O	none
CN1c2ccc(-c3ccc(F)cc3)cc2[C@@H]2[C@@H](CCN2C(=O)c2ccncc2)[C@H]1CO	none
C[C@@H]1CCCCO[C@H](CN(C)Cc2ccc(C(F)(F)F)cc2)[C@@H](C)CN([C@H](C)CO)C(=O)c2cc(NS(=O)(=O)c3ccc(Cl)cc3)ccc2O1	T cruzi growth-1 111.0 | T cruzi growth-2 104.7 | T cruzi growth-3 inactive | 3T3 cytotox inactive | NIH3T3 tox 2 103.7
C[C@@H]1CN([C@@H](C)CO)C(=O)c2cc(N(C)C)ccc2O[C@@H]1CN(C)Cc1ccc(C(=O)Nc2ccccc2N)cc1	T cruzi growth-1 104 | T cruzi growth-2 inactive | T cruzi growth-3 inactive | 3T3 cytotox inactive | NIH3T3 tox 2 inactive
COc1ccc(CN(C)C[C@@H]2OCCCC[C@H](C)Oc3ccc(NC(=O)NC4CCCCC4)cc3C(=O)N([C@H](C)CO)C[C@@H]2C)cc1	none
COCC(=O)Nc1ccc2c(c1)C(=O)N(C)[C@H]1CC[C@@H](CC(=O)NCc3cccc(F)c3)O[C@@H]1CO2	none
C[C@H]1CCCCO[C@H](CN(C)C)[C@@H](C)CN([C@@H](C)CO)C(=O)c2cc(NC(=O)Nc3ccc(C(F)(F)F)cc3)ccc2O1	none (no result: Pf Dd2 inh)
N#Cc1cccc(-c2ccc([C@H]3[C@@H](CO)N4CCCCN(C(=O)Nc5ccccc5)C[C@@H]34)cc2)c1	T cruzi growth-1 111 | T cruzi growth-2 108 | T cruzi growth-3 inactive | 3T3 cytotox inactive | NIH3T3 tox 2 inactive
COc1ccc(NC(=O)Nc2ccc3c(c2)C(=O)N([C@@H](C)CO)C[C@@H](C)[C@H](CN(C)S(=O)(=O)c2ccc(Cl)cc2)OCCCC[C@@H](C)O3)cc1	T cruzi growth-1 113 | T cruzi growth-2 107 | T cruzi growth-3 107 | 3T3 cytotox inactive | NIH3T3 tox 2 inactive
O=C(Nc1ccc(Cl)c(Cl)c1)N[C@@H]1CC[C@H](CCNC(=O)c2ccc(F)cc2)O[C@@H]1CO	none (no result: C diff HTS)
COc1ccccc1NC(=O)N[C@H]1CC[C@@H](CCNS(=O)(=O)c2ccc(Cl)cc2)O[C@@H]1CO	none
CCC(=O)N1C[C@@H]2[C@H](c3ccccc31)[C@@H](CO)N2C(=O)Nc1ccccc1	none
OC[C@@H]1[C@H](c2ccc(C#CC3CC3)cc2)[C@H]2CN(CCC(F)(F)F)CCCCN12	T cruzi growth-1 105 | T cruzi growth-2 108 | T cruzi growth-3 inconclusive | 3T3 cytotox inactive | NIH3T3 tox 2 104
O=S(=O)(Cc1ccccc1)N1CCCCN2[C@H](CO)[C@@H](c3ccc(C#Cc4ccccc4)cc3)[C@H]2C1	none
O=C(C[C@H]1CC[C@H](NC(=O)C2CCOCC2)[C@@H](CO)O1)Nc1ccc(-c2ccccc2)cc1	none
C[C@H](O)C#Cc1ccc([C@H]2[C@@H](CO)N3CCCCN(S(=O)(=O)Cc4ccccc4)C[C@H]23)cc1	none
O=C(Nc1ccc(F)cc1)Nc1ccc2c(c1)[C@H]1C[C@H](CC(=O)N3CCOCC3)O[C@H](CO)[C@H]1O2	none
C[C@H]1CCCCO[C@H](CN(C)S(=O)(=O)c2cccs2)[C@@H](C)CN([C@@H](C)CO)C(=O)c2cc(NS(=O)(=O)c3ccccc3)ccc2O1	T cruzi growth-1 105 | T cruzi growth-2 106 | T cruzi growth-3 inactive | 3T3 cytotox inactive | NIH3T3 tox 2 inactive
C[C@H]1CCCCO[C@H](CN(C)C(=O)Nc2ccc3c(c2)OCO3)[C@@H](C)CN([C@@H](C)CO)C(=O)c2cc(NS(=O)(=O)c3ccc(Cl)cc3)ccc2O1	none
O=C(C1CCOCC1)N1CC[C@@H]2[C@@H](CO)Nc3ccc(-c4cccc(F)c4)cc3[C@@H]21	none
Cc1ccc(S(=O)(=O)Nc2ccc3c(c2)C(=O)N([C@H](C)CO)C[C@@H](C)[C@@H](CN(C)S(=O)(=O)c2ccc(Cl)cc2)OCCCC[C@H](C)O3)cc1	Pf Dd2 inh -86, T cruzi growth-1 117 | T cruzi growth-2 97 | T cruzi growth-3 107 | 3T3 cytotox inactive | NIH3T3 tox 2 inactive
CCC(=O)N[C@H]1C=C[C@H](CC(=O)NCC2CC2)O[C@@H]1CO	none (no result: T cruzi growth-1)
C[C@H](CO)N1C[C@H](C)[C@H](CN(C)Cc2ccc(Oc3ccccc3)cc2)Oc2ncc(-c3cccnc3)cc2C1=O	none
CN(C)C(=O)C[C@H]1CC[C@@H]2[C@H](COC[C@H](O)CN2CC2CCOCC2)O1	none (no result: C diff HTS)
Cc1ccc(S(=O)(=O)Nc2ccc3c(c2)C(=O)N([C@H](C)CO)C[C@H](C)[C@H](CN(C)S(=O)(=O)c2ccc(Cl)cc2)OCCCC[C@H](C)O3)cc1	T cruzi growth-1 112 | T cruzi growth-2 100 | T cruzi growth-3 107 | 3T3 cytotox inactive | NIH3T3 tox 2 inactive
C[C@@H]1CN([C@@H](C)CO)C(=O)c2c(c3ccccc3n2C)-c2ccccc2CO[C@H]1CN(C)S(=O)(=O)c1ccc(Cl)cc1	none (no result: C diff HTS)

Screening data: PubChem, Broad Institute
